# PubChem BioAssay (EPA / NIEHS)
# Records with an inconclusive call do not appear. The source made the active and inactive calls. Rule for the calls, unless noted: active = hit-call score of the fitted dose curve at least 0.9, where 1 is the maximum; inconclusive = response in the unintended direction; inactive = score below 0.9.
# Key:
# [1] = read-out: ABC Transporter (ABCB1), ABCB1 (gene 5243); assay: CLD_ABCB1_24hr: CellzDirect (CLD) Gene Expression Assay for ABC Transporter (ABCB1) at 24 hours (AID 2283684)
# Summary of the method: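 ABCB1 mRNA induction versus 0.2% DMSO vehicle was read by qNPA chemiluminescence at 24 h. Cultured human hepatocytes from two donor preparations received daily fresh dosing, and phase-contrast cytotoxicity calls were annotated alongside the data.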
# [2] = read-out: Cytochrome P450 2B6 (Homo sapiens) (UniProt P20813); assay: CLD_CYP2B6_24hr: CellzDirect (CLD) Gene Expression Assay for xenobiotic metabolism (CYP2B6) at 24 hours (AID 2283686)
# Summary of the method: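 qNPA chemiluminescent measurement of mRNA at 24 hours in human primary hepatocyte cultures from two donor preparations, with daily fresh dosing and 0.2% DMSO vehicle as baseline. Morphology-based cytotoxicity flagged yes/no.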
# [3] = read-out: Cytochrome P450 2C9 (Homo sapiens) (UniProt P11712); assay: CLD_CYP2C9_24hr: CellzDirect (CLD) Gene Expression Assay for xenobiotic metabolism (CYP2C9) at 24 hours (AID 2283688)
# Summary of the method: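 Induction of CYP2C9 mRNA was quantified by quantitative nuclease protection assay (chemiluminescence), gain of signal versus 0.2% DMSO vehicle, 24 h after dosing. Human primary hepatocytes (two donors) received fresh chemical daily at multiple concentrations; morphology-based cytotoxicity flagged yes/no.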
# [4] = read-out: Cytochrome P450 3A4 (Homo sapiens) (UniProt P08684); assay: CLD_CYP3A4_24hr: CellzDirect (CLD) Gene Expression Assay for xenobiotic metabolism (CYP3A4) at 24 hours (AID 2283689)
# Summary of the method: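 CYP3A4 mRNA induction read by quantitative nuclease protection (chemiluminescence) 24 hr after dosing. Cultured human hepatocytes (two donor preparations) treated daily, vehicle 0.2% DMSO; phase-contrast morphology annotates cytotoxicity.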
# [5] = read-out: Glyceraldehyde-3-phosphate dehydrogenase (Homo sapiens) (UniProt P04406); assay: CLD_GAPDH_24hr: CellzDirect (CLD) Gene Expression Assay for Baseline Control (Glyceraldehyde 3-phosphate dehydrogenase) at 24 hours (AID 2283692)
# Summary of the method: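 GAPDH baseline-control readout: qNPA chemiluminescent mRNA signal in human primary hepatocytes harvested 24 h after daily dosing, normalised to 0.2% DMSO with positive fitting direction; cytotoxicity annotated by phase-contrast morphology.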
# [6] = read-out: alkyl and aryl transferase (GSTA2), GSTA2 (gene 2939); assay: CLD_GSTA2_24hr: CellzDirect (CLD) Gene Expression Assay for alkyl and aryl transferase (GSTA2) at 24 hours (AID 2283693)
# Summary of the method: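 GSTA2 transcript levels were quantified by quantitative nuclease protection assay in primary human hepatocytes 24 h after daily dosing with fresh solutions at multiple concentrations; 0.2% DMSO vehicle as baseline, cytotoxicity flagged morphologically.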
# [7] = read-out: sulfotransferase (SULT2A), SULT2A1 (gene 6822); assay: CLD_SULT2A_24hr: CellzDirect (CLD) Gene Expression Assay for sulfotransferase (SULT2A) at 24 hours (AID 2283694)
# Summary of the method: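 mRNA is measured by qNPA: probe hybridisation, S1 nuclease digestion, chemiluminescence, in lysates from human primary hepatocytes harvested 24 h after daily dosing. Vehicle was 0.2% DMSO. Phase-contrast microscopy flagged cytotoxicity (yes/no).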
# [8] = read-out: ABC Transporter (ABCB1), ABCB1 (gene 5243); assay: CLD_ABCB1_48hr: CellzDirect (CLD) Gene Expression Assay for ABC Transporter (ABCB1) at 48 hours (AID 2283695)
# Summary of the method: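 ABCB1 mRNA was measured by quantitative nuclease protection assay (chemiluminescence) 48 h after dosing. Human hepatocyte cultures from two separate donors received fresh dosing solutions daily for two days, with 0.2% DMSO as vehicle. Positive-direction fit against DMSO.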
# [9] = read-out: glucuronosyltransferase (UGT1A1), UGT1A1 (gene 54658); assay: CLD_UGT1A1_24hr: CellzDirect (CLD) Gene Expression Assay for glucuronosyltransferase (UGT1A1) at 24 hours (AID 2283696)
# Summary of the method: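 UGT1A1 transcript induction was measured by quantitative nuclease protection assay (chemiluminescence) in human hepatocyte cultures 24 h after daily fresh dosing, with 0.2% DMSO as vehicle and baseline.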
# [10] = read-out: Cytochrome P450 3A4 (Homo sapiens) (UniProt P08684); assay: CLD_CYP3A4_48hr: CellzDirect (CLD) Gene Expression Assay for xenobiotic metabolism (CYP3A4) at 48 hours (AID 2283698)
# Summary of the method: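 CYP3A4 induction read by qNPA chemiluminescence after 48 h, with fresh dosing solutions on consecutive days, in cultured human hepatocytes (two donors). Vehicle 0.2% DMSO as baseline; microscopy-based cytotoxicity annotated yes/no alongside data.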
# [11] = read-out: Cytochrome P450 2B6 (Homo sapiens) (UniProt P20813); assay: CLD_CYP2B6_48hr: CellzDirect (CLD) Gene Expression Assay for xenobiotic metabolism (CYP2B6) at 48 hours (AID 2283699);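 note: actives raise transcript level above DMSO so potency reflects induction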
# Summary of the method: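 CYP2B6 transcript induction, read by quantitative nuclease protection (S1 digestion, chemiluminescent detection) 48 h after dosing, is fitted upward against 0.2% DMSO. Cultured human liver primary cells, two donor preparations, received fresh chemical daily over multiple concentrations.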
# [12] = CLD_ACTIN_48hr: CellzDirect (CLD) Gene Expression Assay for Baseline Control (Actin) at 48 hours (AID 2283702)
# Summary of the method: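 Background-control actin mRNA read by qNPA chemiluminescence at 48 h. Human hepatocyte cultures from two donors received fresh multi-concentration chemical doses daily for two days; 0.2% DMSO served as vehicle baseline.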
# [13] = read-out: xenobiotic metabolism (CYP1A2), CYP1A2 (gene 1544); assay: CLD_CYP1A2_48hr: CellzDirect (CLD) Gene Expression Assay for xenobiotic metabolism (CYP1A2) at 48 hours (AID 2283703)
# Summary of the method: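 Cytotoxicity was flagged yes/no from morphology, while CYP1A2 transcript induction was detected by qNPA chemiluminescence after a 48-hour exposure. Human primary hepatocyte cultures from separate donors received fresh dosing solutions daily over two days, with 0.2% DMSO as vehicle and baseline.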
# [14] = read-out: organic anion transporter (SLCO1B1), SLCO1B1 (gene 10599); assay: CLD_SLCO1B1_24hr: CellzDirect (CLD) Gene Expression Assay for organic anion transporter (SLCO1B1) at 24 hours (AID 2283690)
# Summary of the method: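 SLCO1B1 mRNA induction read at 24 h by quantitative nuclease protection assay (chemiluminescence), analyzed against DMSO baseline. Human hepatocyte cultures from separate donors received fresh dosing solutions daily; vehicle 0.2% DMSO; cytotoxicity flagged by phase-contrast morphology.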
# [15] = read-out: Cytochrome P450 2C9 (Homo sapiens) (UniProt P11712); assay: CLD_CYP2C9_48hr: CellzDirect (CLD) Gene Expression Assay for xenobiotic metabolism (CYP2C9) at 48 hours (AID 2283701; active = hit-call score of the fitted dose curve at least 0.9, where 1 is the maximum; inactive = score below 0.9)
# Summary of the method: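 mRNA level measured by quantitative nuclease protection (S1 digestion, chemiluminescent detection) in lysates of human primary hepatocytes exposed 48 h with daily re-dosing. Induction fitted positively versus 0.2% DMSO; morphology-based cytotoxicity flagged yes/no.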
# [16] = read-out: Cytochrome P450 2C19 (Homo sapiens) (UniProt P33261); assay: CLD_CYP2C19_24hr: CellzDirect (CLD) Gene Expression Assay for xenobiotic metabolism (CYP2C19) at 24 hours (AID 2283687);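 note: activity means mRNA induction above DMSO vehicle baseline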
# Summary of the method: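 CYP2C19 mRNA was quantified by qNPA chemiluminescence after 24 h of daily dosing of cultured human primary hepatocytes from two donors; vehicle was 0.2% DMSO, and increases over DMSO baseline were fitted.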
# [17] = read-out: ABC Transporter (ABCB11), ABCB11 (gene 8647); assay: CLD_ABCB11_48hr: CellzDirect (CLD) Gene Expression Assay for ABC Transporter (ABCB11) at 48 hours (AID 2283697)
# Summary of the method: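 Induction of ABCB11 mRNA relative to 0.2% DMSO, measured at 48 h by qNPA chemiluminescence. Cultured human hepatocytes (two donors) received fresh dosing solutions at several concentrations on two consecutive days.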
# [18] = read-out: Cytochrome P450 2C19 (Homo sapiens) (UniProt P33261); assay: CLD_CYP2C19_48hr: CellzDirect (CLD) Gene Expression Assay for xenobiotic metabolism (CYP2C19) at 48 hours (AID 2283700);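 note: fitted upward so actives raise CYP2C19 mRNA above the 0.2% DMSO vehicle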
# Summary of the method: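 CYP2C19 mRNA induction read by chemiluminescent quantitative nuclease protection assay after 48 h, with fresh compound added daily for two days to cultured human liver hepatocytes. Activity fitted upward against 0.2% DMSO vehicle.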
# [19] = read-out: Broad substrate specificity ATP-binding cassette transporter ABCG2 (Homo sapiens) (UniProt Q9UNQ0); assay: CLD_ABCG2_24hr: CellzDirect (CLD) Gene Expression Assay for ABC Transporter (ABCG2) at 24 hours (AID 2283685)
# Summary of the method: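 ABCG2 mRNA induction, read as gain of chemiluminescent signal over 0.2% DMSO, was measured by quantitative nuclease protection at 24 h. Cultured human liver hepatocytes were given fresh dosing solutions of test chemicals at several concentrations each day.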
# [20] = read-out: HMG-CoA synthase (HMGCS2), HMGCS2 (gene 3158); assay: CLD_HMGCS2_24hr: CellzDirect (CLD) Gene Expression Assay for HMG-CoA synthase (HMGCS2) at 24 hours (AID 2283691)
# Summary of the method: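 qNPA with S1 nuclease digestion and chemiluminescent detection gave HMGCS2 transcript levels, fitted upward against 0.2% DMSO vehicle. Cultured human hepatocytes (two donors) received fresh compound daily and were harvested at 24 h; phase-contrast morphology flagged cytotoxicity.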
# Sequence of Cytochrome P450 2C19 (Homo sapiens) (P33261 whole entry, looked up): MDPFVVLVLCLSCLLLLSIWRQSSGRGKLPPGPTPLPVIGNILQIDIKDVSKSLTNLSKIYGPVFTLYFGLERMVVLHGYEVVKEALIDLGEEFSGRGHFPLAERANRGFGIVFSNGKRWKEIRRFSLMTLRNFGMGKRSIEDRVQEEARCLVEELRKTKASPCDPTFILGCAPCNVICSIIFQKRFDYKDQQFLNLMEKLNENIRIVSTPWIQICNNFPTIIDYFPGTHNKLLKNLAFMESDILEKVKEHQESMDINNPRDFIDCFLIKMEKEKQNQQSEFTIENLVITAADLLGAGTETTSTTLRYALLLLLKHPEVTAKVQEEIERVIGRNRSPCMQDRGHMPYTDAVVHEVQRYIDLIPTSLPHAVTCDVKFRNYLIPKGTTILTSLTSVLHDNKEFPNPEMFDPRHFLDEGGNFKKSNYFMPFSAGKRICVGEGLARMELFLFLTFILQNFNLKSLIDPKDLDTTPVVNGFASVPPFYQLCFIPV
# Sequence of Glyceraldehyde-3-phosphate dehydrogenase (Homo sapiens) (P04406 whole entry, looked up): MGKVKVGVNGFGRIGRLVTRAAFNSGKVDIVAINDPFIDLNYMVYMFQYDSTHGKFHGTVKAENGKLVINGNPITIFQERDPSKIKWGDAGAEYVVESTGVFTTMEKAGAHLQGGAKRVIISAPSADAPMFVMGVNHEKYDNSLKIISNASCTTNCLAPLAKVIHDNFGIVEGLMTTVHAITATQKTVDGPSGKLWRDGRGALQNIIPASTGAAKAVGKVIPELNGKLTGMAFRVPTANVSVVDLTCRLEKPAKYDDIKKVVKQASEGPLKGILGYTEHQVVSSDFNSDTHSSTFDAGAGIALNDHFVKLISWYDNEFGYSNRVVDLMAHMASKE
# Sequence of Cytochrome P450 3A4 (Homo sapiens) (P08684 whole entry, looked up): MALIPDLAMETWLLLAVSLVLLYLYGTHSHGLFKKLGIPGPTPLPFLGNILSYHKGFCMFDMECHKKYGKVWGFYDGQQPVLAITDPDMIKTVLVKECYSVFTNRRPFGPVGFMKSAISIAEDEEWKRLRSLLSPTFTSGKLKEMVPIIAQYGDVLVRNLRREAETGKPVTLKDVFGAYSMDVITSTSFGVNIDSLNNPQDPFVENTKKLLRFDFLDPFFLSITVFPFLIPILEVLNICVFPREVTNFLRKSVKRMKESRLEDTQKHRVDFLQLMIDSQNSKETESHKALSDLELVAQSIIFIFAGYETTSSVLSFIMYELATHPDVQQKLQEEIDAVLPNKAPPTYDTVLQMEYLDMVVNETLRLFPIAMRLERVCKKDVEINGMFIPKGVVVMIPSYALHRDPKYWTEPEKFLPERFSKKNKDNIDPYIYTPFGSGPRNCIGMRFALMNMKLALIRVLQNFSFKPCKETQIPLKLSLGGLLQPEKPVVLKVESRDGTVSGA
# Sequence of Broad substrate specificity ATP-binding cassette transporter ABCG2 (Homo sapiens) (Q9UNQ0 whole entry, looked up): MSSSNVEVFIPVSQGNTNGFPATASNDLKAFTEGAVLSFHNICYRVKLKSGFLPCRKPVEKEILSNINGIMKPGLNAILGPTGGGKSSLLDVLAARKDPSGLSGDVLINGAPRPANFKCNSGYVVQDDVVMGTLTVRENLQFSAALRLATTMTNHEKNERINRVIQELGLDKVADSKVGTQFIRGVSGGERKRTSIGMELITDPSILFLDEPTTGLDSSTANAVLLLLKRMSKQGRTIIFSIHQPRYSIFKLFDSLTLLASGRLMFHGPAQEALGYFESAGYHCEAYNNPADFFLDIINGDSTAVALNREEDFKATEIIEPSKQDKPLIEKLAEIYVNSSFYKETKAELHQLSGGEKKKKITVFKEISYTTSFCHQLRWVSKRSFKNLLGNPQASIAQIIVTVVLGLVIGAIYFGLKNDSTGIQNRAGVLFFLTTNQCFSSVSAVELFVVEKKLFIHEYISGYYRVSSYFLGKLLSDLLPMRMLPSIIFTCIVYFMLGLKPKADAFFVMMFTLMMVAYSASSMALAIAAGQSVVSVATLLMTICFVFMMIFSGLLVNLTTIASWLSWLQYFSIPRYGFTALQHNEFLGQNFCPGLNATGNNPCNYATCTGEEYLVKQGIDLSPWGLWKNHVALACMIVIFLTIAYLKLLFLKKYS
smiles,measurement,setting,value
CCNc1nc(NC(C)C)nc(SC)n1,outcome,[1],inactive
same,AC50,[2],0.92 µM (active)
same,outcome,[3],inactive
same,AC50,[4],4.22 µM (active)
same,outcome,[5],inactive
same,outcome,[6],inactive
same,outcome,[7],inactive
same,outcome,[8],inactive
same,outcome,[9],inactive
same,AC50,[10],5.88 µM (active)
same,AC50,[11],1.9 µM (active)
same,outcome,[12],inactive
same,outcome,[13],inactive
CCC(C)(CC)c1cc(NC(=O)c2c(OC)cccc2OC)on1,outcome,[1],inactive
same,AC50,[2],0.259 µM (active)
same,outcome,[3],inactive
same,AC50,[4],0.0271 µM (active)
same,outcome,[14],inactive
same,outcome,[7],inactive
same,outcome,[8],inactive
same,outcome,[9],inactive
same,AC50,[10],0.126 µM (active)
same,AC50,[11],0.26 µM (active)
same,outcome,[15],inactive
same,AC50,[13],4.25 µM (active)
CN(C)c1nc(=O)n(C2CCCCC2)c(=O)n1C,outcome,[1],inactive
same,outcome,[2],inactive
same,outcome,[16],inactive
same,AC50,[4],3.97 µM (active)
same,outcome,[14],inactive
same,outcome,[5],inactive
same,outcome,[7],inactive
same,outcome,[9],inactive
same,outcome,[17],inactive
same,outcome,[10],inactive
same,outcome,[12],inactive
same,outcome,[13],inactive
Cc1ccccc1CO[C@@H]1C[C@@]2(C(C)C)CC[C@]1(C)O2,outcome,[1],inactive
same,AC50,[2],3.91 µM (active)
same,outcome,[16],inactive
same,outcome,[3],inactive
same,AC50,[4],20 µM (active)
same,outcome,[14],inactive
same,outcome,[7],inactive
same,outcome,[8],inactive
same,AC50,[9],5.18 µM (active)
same,AC50,[10],10.4 µM (active)
same,AC50,[11],4.16 µM (active)
same,outcome,[18],inactive
same,AC50,[13],11.5 µM (active)
CCSC(=O)N(CC)C1CCCCC1,outcome,[1],inactive
same,outcome,[19],inactive
same,AC50,[2],6.17 µM (active)
same,outcome,[16],inactive
same,AC50,[4],0.000663 µM (active)
same,outcome,[14],inactive
same,outcome,[20],inactive
same,outcome,[5],inactive
same,outcome,[6],inactive
same,outcome,[8],inactive
same,outcome,[9],inactive
same,outcome,[17],inactive
same,AC50,[10],0.000988 µM (active)
same,AC50,[11],0.000515 µM (active)
same,outcome,[18],inactive
same,outcome,[15],inactive
same,outcome,[13],inactive
